Common to all, as to assay: DAPPL (digital affinity profiling via proximity ligation, sequencing); 10 mM Tris-HCl pH 7.5, 50 mM NaCl, 1 mM DTT, 4% glycerol, room temperature, 30 min; GST-TFs on glutathione beads, 16-mer random dsDNA library, 0.1% formaldehyde crosslink after washing; high values mean tight binding
Common to all, as to settings: protein: recombinant; tags: N-terminal GST; dsDNA, one strand shown

Assay [1] addresses T1, FLI1 (Homo sapiens, UniProt Q01543 1-452).
T1 sequence: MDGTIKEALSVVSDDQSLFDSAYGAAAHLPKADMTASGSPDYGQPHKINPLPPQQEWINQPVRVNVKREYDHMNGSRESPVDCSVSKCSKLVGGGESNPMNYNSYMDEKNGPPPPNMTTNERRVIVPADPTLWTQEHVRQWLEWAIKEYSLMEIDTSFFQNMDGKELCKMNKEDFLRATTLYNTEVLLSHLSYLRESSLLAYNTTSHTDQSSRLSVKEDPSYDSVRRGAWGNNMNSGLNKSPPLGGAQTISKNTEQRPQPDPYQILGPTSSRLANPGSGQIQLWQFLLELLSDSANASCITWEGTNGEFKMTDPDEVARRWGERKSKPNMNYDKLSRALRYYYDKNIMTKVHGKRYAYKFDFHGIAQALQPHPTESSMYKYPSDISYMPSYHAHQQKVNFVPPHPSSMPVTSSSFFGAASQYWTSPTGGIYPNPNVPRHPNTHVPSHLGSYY
Summed up: (§1)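 After expression in yeast as GST fusions, human transcription factors were bound to glutathione beads, DNA-barcoded and mixed with a tag-only sample. The pools were incubated with 200 nmole of a 16-mer random double-stranded DNA library in Tris/NaCl/DTT/glycerol buffer (30 min, room temperature), washed and crosslinked with 0.1% formaldehyde. Proximity ligation with BsaI/T4 ligase ran for 1 h at 37 °C, before PCR amplification and sequencing on an Illumina NextSeq500. Binding signal is a hexamer's read frequency for a factor divided by its frequency for the tag-only sample.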

Assay [2] deals with T2, ERG (Homo sapiens, UniProt P11308 1-479).
T2 sequence: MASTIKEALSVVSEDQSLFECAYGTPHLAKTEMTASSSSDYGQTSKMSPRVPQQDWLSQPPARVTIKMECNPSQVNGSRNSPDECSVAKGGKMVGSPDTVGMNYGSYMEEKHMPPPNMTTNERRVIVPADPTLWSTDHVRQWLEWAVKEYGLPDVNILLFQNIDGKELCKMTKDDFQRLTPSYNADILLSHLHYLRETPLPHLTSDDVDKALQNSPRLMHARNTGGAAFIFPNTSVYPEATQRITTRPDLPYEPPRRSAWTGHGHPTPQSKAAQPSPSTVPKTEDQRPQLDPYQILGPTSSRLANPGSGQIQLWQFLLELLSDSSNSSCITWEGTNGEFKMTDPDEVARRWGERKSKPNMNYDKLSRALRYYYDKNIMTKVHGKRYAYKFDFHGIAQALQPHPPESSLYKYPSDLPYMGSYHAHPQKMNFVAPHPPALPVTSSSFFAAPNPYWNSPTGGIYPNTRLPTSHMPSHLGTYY
Summed up: as §1

The target in assay [3] is ELF1 (Homo sapiens, UniProt P32519 1-619). Summed up:
as §1

In assay [4] the target is T3, EHF (Homo sapiens, UniProt Q9NZC4 1-300).
T3 sequence: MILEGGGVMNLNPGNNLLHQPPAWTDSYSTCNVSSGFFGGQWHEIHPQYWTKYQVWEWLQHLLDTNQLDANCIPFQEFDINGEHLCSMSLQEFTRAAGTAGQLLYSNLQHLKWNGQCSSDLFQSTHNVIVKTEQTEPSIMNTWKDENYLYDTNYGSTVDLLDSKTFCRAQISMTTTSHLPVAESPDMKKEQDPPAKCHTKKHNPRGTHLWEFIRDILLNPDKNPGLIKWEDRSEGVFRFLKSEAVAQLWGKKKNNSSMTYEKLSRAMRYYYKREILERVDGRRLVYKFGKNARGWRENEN
Summed up: as §1

The target in assay [5] is SPIB (Homo sapiens, UniProt Q01892 1-262). Summed up: as §1
In assay [6] the target is T4, FEV (Homo sapiens, UniProt Q99581 1-238).
T4 sequence: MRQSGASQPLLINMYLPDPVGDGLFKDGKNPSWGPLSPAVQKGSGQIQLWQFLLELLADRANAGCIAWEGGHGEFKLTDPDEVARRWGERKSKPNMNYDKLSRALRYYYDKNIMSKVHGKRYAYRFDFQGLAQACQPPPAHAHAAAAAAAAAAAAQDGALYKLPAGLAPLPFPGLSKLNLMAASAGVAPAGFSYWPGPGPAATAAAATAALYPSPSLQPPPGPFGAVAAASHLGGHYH
Summed up: as §1

In assay [7] the target is ETV5 (Homo sapiens, UniProt P41161 1-510). Summed up: as §1
The target in assay [8] is T5, SPIC (Homo sapiens, UniProt Q8N5J4 1-248).
T5 sequence: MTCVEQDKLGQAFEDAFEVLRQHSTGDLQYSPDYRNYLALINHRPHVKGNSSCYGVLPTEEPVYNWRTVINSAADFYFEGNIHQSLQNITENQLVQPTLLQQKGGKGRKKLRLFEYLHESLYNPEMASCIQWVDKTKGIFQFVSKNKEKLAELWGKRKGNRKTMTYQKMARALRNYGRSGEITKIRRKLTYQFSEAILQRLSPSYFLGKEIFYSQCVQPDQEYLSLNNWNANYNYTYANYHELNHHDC
Summed up: as §1

Assay [9] concerns the target ELF4 (Homo sapiens, UniProt Q99607 1-663). The method in brief:
as §1

In assay [10] the target is T6, ERF (Homo sapiens, UniProt P50548 1-548).
T6 sequence: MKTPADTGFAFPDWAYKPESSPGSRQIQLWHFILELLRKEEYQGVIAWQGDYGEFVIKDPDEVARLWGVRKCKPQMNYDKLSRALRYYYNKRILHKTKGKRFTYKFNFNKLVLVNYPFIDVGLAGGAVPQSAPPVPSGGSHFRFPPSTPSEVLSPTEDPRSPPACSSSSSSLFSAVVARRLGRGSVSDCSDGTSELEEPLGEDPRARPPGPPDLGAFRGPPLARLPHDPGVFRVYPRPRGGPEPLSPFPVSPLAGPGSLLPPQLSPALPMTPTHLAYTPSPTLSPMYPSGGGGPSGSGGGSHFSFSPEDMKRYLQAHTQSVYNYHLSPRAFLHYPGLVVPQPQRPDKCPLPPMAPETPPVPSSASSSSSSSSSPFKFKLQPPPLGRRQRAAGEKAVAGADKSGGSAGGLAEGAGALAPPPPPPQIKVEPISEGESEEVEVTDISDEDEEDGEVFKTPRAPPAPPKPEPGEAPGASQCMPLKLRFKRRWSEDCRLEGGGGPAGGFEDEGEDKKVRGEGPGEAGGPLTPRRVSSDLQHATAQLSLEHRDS
The method in brief:
as §1

Assay [11] addresses T7, ETV3L (Homo sapiens, UniProt Q6ZN32 1-361).
T7 sequence: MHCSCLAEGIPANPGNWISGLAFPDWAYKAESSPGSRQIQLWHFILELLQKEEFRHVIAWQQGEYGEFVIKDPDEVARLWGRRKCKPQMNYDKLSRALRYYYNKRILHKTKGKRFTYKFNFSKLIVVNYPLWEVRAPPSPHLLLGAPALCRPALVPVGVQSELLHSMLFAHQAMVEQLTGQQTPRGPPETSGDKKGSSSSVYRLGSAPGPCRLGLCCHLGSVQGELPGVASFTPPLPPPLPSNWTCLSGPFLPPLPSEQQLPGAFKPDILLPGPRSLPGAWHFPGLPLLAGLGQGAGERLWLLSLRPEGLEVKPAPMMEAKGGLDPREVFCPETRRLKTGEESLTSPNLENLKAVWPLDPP
Summed up: as §1

The target in assay [12] is T8, ETS2 (Homo sapiens, UniProt P15036 1-469).
T8 sequence: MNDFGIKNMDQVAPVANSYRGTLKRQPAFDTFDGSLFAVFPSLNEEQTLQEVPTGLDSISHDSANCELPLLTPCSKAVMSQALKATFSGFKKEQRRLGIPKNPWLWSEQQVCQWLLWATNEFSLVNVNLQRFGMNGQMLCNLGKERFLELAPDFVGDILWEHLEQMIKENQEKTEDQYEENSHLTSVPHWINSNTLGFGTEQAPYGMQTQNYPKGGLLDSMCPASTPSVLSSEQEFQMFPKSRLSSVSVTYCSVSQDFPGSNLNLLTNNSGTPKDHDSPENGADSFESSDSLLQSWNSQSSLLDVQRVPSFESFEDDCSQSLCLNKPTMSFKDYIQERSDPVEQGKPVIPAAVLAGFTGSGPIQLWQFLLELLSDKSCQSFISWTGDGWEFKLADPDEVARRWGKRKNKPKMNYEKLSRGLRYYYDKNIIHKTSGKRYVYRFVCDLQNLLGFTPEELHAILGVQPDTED
The method in brief: as §1

Assay [13] concerns the target T9, ETV3 (Homo sapiens, UniProt P41162-2 1-143).
T9 sequence: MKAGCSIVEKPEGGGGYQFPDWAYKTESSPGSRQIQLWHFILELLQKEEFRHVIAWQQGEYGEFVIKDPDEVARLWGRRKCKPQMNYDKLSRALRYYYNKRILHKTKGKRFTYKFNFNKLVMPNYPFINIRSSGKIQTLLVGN
Summed up:
as §1

The target in assay [14] is T10, GABPA (Homo sapiens, UniProt Q06546 1-454).
T10 sequence: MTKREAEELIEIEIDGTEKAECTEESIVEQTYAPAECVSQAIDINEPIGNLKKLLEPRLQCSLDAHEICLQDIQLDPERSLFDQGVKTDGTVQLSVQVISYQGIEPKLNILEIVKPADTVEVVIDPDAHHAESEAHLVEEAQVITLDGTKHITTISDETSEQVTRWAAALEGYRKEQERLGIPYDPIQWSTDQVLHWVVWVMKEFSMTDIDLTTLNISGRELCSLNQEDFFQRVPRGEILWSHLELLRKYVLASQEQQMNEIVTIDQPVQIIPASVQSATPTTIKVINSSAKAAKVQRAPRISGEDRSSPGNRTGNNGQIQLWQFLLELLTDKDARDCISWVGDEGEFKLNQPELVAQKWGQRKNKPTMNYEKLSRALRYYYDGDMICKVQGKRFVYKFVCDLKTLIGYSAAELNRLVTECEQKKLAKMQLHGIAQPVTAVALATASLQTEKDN
The method in brief:
as §1

Assay [15] concerns the target SPI1 (Homo sapiens, UniProt P17947 1-270). Summed up:
as §1

Assay [16] addresses T11, ELK3 (Homo sapiens, UniProt P41970 1-407).
T11 sequence: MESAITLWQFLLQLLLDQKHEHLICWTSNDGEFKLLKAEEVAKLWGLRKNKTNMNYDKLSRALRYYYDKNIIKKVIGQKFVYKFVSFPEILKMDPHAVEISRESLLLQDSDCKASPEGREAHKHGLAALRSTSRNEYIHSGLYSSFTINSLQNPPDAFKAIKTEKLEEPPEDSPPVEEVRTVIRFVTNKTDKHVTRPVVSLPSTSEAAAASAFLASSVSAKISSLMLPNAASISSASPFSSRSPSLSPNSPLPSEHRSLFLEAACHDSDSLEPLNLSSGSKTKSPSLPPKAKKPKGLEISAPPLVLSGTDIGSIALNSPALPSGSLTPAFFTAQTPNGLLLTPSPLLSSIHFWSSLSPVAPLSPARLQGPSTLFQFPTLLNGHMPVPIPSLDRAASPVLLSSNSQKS
Summed up:
as §1

Assay [17] concerns the target ETV1 (Homo sapiens, UniProt P50549 1-477). Summed up:
as §1

The target in assay [18] is ETV6 (Homo sapiens, UniProt P41212 1-452). The method in brief:
as §1

ELF1, sequence (P32519 whole entry): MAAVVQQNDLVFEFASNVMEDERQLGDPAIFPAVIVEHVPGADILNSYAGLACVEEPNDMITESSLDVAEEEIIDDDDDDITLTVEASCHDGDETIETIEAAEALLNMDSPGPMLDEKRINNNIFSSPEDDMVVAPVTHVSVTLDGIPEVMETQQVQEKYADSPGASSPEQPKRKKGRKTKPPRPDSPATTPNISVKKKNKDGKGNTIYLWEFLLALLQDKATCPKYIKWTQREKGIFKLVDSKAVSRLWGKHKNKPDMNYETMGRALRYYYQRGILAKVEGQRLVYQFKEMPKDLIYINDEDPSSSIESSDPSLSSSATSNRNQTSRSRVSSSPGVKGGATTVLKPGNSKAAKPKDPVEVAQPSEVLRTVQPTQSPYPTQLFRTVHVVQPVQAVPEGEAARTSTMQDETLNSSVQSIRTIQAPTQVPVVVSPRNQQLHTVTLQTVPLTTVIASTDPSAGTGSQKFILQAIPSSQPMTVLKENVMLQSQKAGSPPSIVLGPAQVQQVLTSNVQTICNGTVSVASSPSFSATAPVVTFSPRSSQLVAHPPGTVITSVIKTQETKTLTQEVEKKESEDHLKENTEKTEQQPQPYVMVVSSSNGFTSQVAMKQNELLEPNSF
ETV5, sequence (P41161 whole entry): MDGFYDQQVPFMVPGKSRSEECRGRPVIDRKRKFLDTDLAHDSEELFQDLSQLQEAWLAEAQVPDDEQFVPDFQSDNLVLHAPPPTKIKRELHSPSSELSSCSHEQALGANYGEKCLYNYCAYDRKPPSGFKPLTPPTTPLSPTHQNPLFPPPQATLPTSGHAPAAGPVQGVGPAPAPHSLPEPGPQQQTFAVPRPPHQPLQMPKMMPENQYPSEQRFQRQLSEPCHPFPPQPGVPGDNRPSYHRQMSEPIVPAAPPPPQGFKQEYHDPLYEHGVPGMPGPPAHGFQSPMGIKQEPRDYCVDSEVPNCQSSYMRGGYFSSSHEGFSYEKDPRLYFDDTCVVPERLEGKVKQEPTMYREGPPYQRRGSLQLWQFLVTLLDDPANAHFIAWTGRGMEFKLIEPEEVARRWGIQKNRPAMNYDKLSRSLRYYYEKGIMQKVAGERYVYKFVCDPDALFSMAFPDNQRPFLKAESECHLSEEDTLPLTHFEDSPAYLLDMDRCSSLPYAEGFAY
ELF4, sequence (Q99607 whole entry): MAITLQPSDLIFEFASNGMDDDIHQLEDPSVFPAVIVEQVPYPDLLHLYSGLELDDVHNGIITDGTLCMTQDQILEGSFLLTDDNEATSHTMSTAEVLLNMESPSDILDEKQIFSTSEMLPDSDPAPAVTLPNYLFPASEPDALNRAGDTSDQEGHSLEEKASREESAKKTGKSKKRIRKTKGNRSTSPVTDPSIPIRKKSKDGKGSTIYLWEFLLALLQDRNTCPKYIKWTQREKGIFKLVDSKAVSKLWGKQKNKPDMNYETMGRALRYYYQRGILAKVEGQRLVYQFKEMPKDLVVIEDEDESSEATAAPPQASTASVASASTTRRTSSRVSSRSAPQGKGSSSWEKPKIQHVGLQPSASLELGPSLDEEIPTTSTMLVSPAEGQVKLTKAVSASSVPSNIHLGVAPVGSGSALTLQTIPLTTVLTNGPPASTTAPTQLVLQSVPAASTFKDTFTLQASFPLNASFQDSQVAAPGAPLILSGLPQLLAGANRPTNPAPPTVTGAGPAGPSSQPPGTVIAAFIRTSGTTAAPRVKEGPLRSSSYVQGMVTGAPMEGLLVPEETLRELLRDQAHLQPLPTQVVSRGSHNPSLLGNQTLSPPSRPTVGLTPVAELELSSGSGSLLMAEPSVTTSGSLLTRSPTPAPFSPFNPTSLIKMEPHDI
ETV6, sequence (P41212 whole entry): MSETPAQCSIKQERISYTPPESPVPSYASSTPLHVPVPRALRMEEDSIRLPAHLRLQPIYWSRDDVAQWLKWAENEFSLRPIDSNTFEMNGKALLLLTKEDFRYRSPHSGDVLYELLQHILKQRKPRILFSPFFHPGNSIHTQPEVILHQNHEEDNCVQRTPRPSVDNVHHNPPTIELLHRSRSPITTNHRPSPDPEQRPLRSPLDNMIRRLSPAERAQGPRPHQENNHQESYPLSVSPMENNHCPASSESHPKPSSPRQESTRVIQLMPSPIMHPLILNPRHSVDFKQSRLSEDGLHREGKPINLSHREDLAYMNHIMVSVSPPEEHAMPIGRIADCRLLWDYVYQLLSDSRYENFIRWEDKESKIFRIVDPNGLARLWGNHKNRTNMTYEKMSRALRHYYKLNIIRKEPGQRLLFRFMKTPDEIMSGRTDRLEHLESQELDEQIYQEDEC
ETV1, sequence (P50549 whole entry): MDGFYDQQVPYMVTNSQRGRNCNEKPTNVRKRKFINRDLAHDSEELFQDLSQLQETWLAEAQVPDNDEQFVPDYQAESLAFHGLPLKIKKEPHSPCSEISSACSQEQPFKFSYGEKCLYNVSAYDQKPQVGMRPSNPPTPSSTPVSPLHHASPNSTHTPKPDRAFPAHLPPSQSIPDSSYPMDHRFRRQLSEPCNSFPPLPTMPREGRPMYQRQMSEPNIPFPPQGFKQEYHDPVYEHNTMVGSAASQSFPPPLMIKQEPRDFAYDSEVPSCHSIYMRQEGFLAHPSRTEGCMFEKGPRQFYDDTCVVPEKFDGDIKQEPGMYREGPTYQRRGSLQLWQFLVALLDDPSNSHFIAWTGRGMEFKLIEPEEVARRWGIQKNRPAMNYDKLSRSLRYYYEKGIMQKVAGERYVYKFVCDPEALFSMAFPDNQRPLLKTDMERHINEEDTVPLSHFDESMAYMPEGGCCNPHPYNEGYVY
SPIB, sequence (Q01892 whole entry): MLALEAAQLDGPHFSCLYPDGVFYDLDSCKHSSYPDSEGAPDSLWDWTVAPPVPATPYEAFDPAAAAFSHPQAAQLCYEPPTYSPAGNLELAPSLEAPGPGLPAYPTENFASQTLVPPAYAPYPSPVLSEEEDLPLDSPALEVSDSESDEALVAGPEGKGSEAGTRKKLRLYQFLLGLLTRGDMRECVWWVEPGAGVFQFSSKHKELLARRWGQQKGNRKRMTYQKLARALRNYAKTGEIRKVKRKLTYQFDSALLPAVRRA

For the sequence CGCTGG, the binding signal in assay [1] was 1.05 fold enrichment (6-mer frequency, TF over GST control); in assay [2], 1.03 fold enrichment (6-mer frequency, TF over GST control); in assay [3], 1.08 fold enrichment (6-mer frequency, TF over GST control); in [4] it was 1 fold enrichment (6-mer frequency, TF over GST control); in assay [5] it was 1.01 fold enrichment (6-mer frequency, TF over GST control); in assay [6], 1.02 fold enrichment (6-mer frequency, TF over GST control). The binding signal was 1 fold enrichment (6-mer frequency, TF over GST control) in [7]; 1.01 fold enrichment (6-mer frequency, TF over GST control) in assay [8]; 1.02 fold enrichment (6-mer frequency, TF over GST control) in assay [9]; 1.05 fold enrichment (6-mer frequency, TF over GST control) in assay [10]; 1.03 fold enrichment (6-mer frequency, TF over GST control) in assay [11]; 1.1 fold enrichment (6-mer frequency, TF over GST control) in [12]. Besides, in assay [13], the binding signal is 1.12 fold enrichment (6-mer frequency, TF over GST control).

Turning to GTTACG, the binding signal was 1.08 fold enrichment (6-mer frequency, TF over GST control) in [1]; 1.01 fold enrichment (6-mer frequency, TF over GST control) in assay [14]; 1.01 fold enrichment (6-mer frequency, TF over GST control) in assay [2]; 1.07 fold enrichment (6-mer frequency, TF over GST control) in [3]; 1.03 fold enrichment (6-mer frequency, TF over GST control) in [4]; 1.01 fold enrichment (6-mer frequency, TF over GST control) in assay [15]. Moreover, the binding signal was 1.01 fold enrichment (6-mer frequency, TF over GST control) in assay [16]; 1.03 fold enrichment (6-mer frequency, TF over GST control) in assay [7]; 1.05 fold enrichment (6-mer frequency, TF over GST control) in assay [8]; 1.02 fold enrichment (6-mer frequency, TF over GST control) in assay [9]; 1.07 fold enrichment (6-mer frequency, TF over GST control) in [17]; 1.06 fold enrichment (6-mer frequency, TF over GST control) in assay [10]. Also, the binding signal in [11] is 1.14 fold enrichment (6-mer frequency, TF over GST control); in assay [12] it was 1.06 fold enrichment (6-mer frequency, TF over GST control); in assay [13], 1.04 fold enrichment (6-mer frequency, TF over GST control); in assay [18], 1.09 fold enrichment (6-mer frequency, TF over GST control).

The record behind these values is PMC7862700, “An all-to-all approach to the identification of sequence-specific readers for epigenetic DNA modifications on cytosine”.
